# Screens from PubChem.
# PHOSPHO1 inh: blocks human PHOSPHO1 phosphatase activity; Q8TCT1; recombinant PHOSPHO1, absorbance phosphatase assay; inhibition, % at 13.3 µM; 290,000 compounds, 1.1% hits; AID 1565; in the data active means inhibition above about 60%
# Target sequence (Q8TCT1 whole entry, looked up): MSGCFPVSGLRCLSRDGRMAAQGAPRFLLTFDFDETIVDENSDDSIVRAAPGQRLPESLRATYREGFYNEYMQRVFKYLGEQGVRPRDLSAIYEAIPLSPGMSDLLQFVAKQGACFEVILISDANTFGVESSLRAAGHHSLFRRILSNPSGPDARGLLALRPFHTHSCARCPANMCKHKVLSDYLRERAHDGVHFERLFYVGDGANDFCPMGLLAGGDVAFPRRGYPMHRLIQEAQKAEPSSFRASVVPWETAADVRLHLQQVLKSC
# APOBEC3A inh: human APOBEC3A DNA deaminase inhibition; P31941; AID 493011; inhibition, % at 20 µM; recombinant A3A, FAM/TAMRA ssDNA deamination fluorescence; 330,000 compounds, 0.41% hits;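 active means at least 40% inhibition at 20 µM here, with at most 30% in a related deaminase screen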
# Target sequence (P31941 whole entry, looked up): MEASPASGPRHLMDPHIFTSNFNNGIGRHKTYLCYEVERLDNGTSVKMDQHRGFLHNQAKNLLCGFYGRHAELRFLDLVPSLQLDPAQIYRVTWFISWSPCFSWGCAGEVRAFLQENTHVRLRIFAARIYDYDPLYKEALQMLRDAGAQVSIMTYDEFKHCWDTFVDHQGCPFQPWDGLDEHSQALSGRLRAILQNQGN
# rCAG RNA binder: binds r(CAG) RNA repeats | 370,000 compounds, 1.3% hits | r(CAG) RNA repeat, TO-PRO-1 dye displacement fluorescence | inhibition, % at 3 µM | AID 651821;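 active means inhibition above the plate cutoff, the mean of all test compounds on that plate plus 3 SD, cut at about 35% in these data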;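 further: higher means more dye released from RNA so lower well fluorescence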
# APOBEC3G inh: APOBEC3G (human) deaminase inhibition; recombinant A3G, ssDNA deamination FAM/TAMRA fluorescence; inhibition, % at 20 µM; 330,000 compounds, 0.28% hits; AID 493012;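 active means inhibition of at least 40% at 20 µM, with no more than 30% in the related APOBEC3A deaminase screen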
# aDG glyco up: alpha-DG glycosylation activation; Pro5-aDG cells, alpha-DG glycosylation AlphaScreen (IIH6); 0% Pro5, 100% B10-LARGE cell signal; activation, % at 10 µM; 360,000 compounds, 0.22% hits;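 active means activation of at least 8% versus controls, or a plate z-score of at least 8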;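 further: Pro5 are CHO cells carrying HIG-tagged alpha-DG that lacks glycosylation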
# ALR H2O2 inh: inhibitors of human sulfhydryl oxidase ALR; purified ALR, DTT oxidation, H2O2 HRP-luminol luminescence; inhibition, % (concentration not given with the values); 290,000 compounds, 3.8% hits; AID 485317;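 active means mean replicate inhibition above about 79%, with every replicate also reaching it, limit read from the data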
# Hits are given with their value; n = inactive; x = not tested or not shown. An excerpt weighted towards active compounds, which were near 5.4% of everything screened.
SMILES,PHOSPHO1 inh,APOBEC3A inh,rCAG RNA binder,APOBEC3G inh,aDG glyco up,ALR H2O2 inh
O=c1[nH]c(=O)n(-c2ccccc2F)c(O)c1/C=C1\C=Nc2ccccc21,n,n,n,n,n,95.9
CCN1CCN(c2ccc(NC(C)=O)cc2Cl)CC1,n,n,n,n,n,n
CCCCn1c(NC(=O)c2ccc(Br)o2)c(C(=O)OCC)c2nc3ccccc3nc21,n,n,n,n,n,n
S=C=Nc1ccccn1,61.2,n,n,n,n,n
O=P(CN1CCN(c2ccccc2)CC1)(N1CCCCC1)N1CCCCC1,n,n,n,n,n,99.2
COc1cccc2c1cc([N+](=O)[O-])c1c(C(=O)O)cc3c(c12)OCO3,x,x,n,x,n,x
CCN(CC)C(=O)c1ccc(N(Cc2ccccc2)S(C)(=O)=O)cc1,n,n,n,n,n,n
COC(=O)C(O)(c1ccc2c(c1)CCCN2)C(F)(F)F (stereo not drawn),n,n,n,n,n,96.6
CCN(CC)C(=O)c1ccc2c(c1)C1C=CCC1C(C(=O)O)N2 (stereo not drawn),n,n,46.0,n,n,n
O=c1oc2ccccc2c(O)c1[C@H]1c2ccc(O)cc2Oc2c1c(=O)oc1ccccc21,n,n,n,n,n,97.9
O=C1NC(=O)C(=Cc2ccc(-c3ccccc3[N+](=O)[O-])o2)C(=O)N1,n,n,n,n,n,x
CCN(CC)C(=O)c1ccc2c(c1)C1C(Cl)C(Sc3ccccc3[N+](=O)[O-])CC1C(C(=O)O)N2 (stereo not drawn),n,n,x,n,n,97.0
CCOC(=O)C1CCN(/C=C2\C(=O)NC(=S)N(CC)C2=O)CC1,61.8,n,n,n,n,n
O=c1[nH]cnc2nc(-c3ccc(N(CCCl)CCCl)cc3)[nH]c12,x,x,n,x,n,x
Cc1cccn2c(NCC3CCCO3)c(C(C)C)nc12 (stereo not drawn),n,n,n,n,n,77.5
Cc1cc(/C=C2/C(=O)NC(=O)N(Cc3ccco3)C2=O)c(C)n1-c1ccccc1O,n,n,n,n,n,80.6
CNS(=O)(=O)c1ccc(-c2ccc(C=C3C(=O)NC(=O)NC3=O)o2)cc1,n,n,n,n,n,87.9
N[C@@H](Cc1ccc(N(CCCl)CCCl)cc1)C(=O)O,x,n,n,n,n,n
NCCc1ccc(O)cc1,n,n,n,n,n,x
C[C@@H]1CN([C@H](C)CO)C(=O)CCCn2nncc2CO[C@H]1CN(C)C(=O)Oc1ccccc1,x,x,n,x,n,x
CC(C)(C)NC(=O)CN1C(=O)[C@@H](Cc2c[nH]c3ccccc23)N=C(c2ccccc2)c2ccccc21,x,x,n,x,x,x
O=c1[nH]c(O)c(N=Nc2cccc(S(=O)(=O)N3CCOCC3)c2)c(=O)[nH]1,60.0,n,n,n,n,x
O=c1[nH]c(=O)n(-c2ccc(F)cc2)c(O)c1/C=C1\C=Nc2ccccc21,x,n,n,n,n,n
c1ccc(CCN2CCC3CCNC3C2)cc1 (stereo not drawn),x,x,n,x,x,x
COc1ccc(Cl)cc1C(=O)C1CCCN(CCO)C1 (stereo not drawn),n,n,n,n,n,n
SMILES,PHOSPHO1 inh,APOBEC3A inh,rCAG RNA binder,APOBEC3G inh,aDG glyco up,ALR H2O2 inh
Cc1[nH]c2ccccc2c1/C=N/O,n,n,n,n,n,95.8
CCOC(=O)c1c(C)c(P(=S)(N2CCOCC2)N2CCOCC2)n(C)c1C,61.0,n,n,n,n,n
Cc1cccc(C)c1-n1nnnc1C(c1ccnc2ccccc12)N1CCC2(CC1)C(=O)NCN2c1ccccc1 (stereo not drawn),x,x,n,x,n,x
c1ccc(Cn2nnnc2C2CN=C(c3ccccc3)c3ccccc3N2)cc1 (stereo not drawn),x,x,n,x,x,x
CC(C)(C)n1nnnc1C1CN=C(c2ccccc2)c2cc(Cl)ccc2N1 (stereo not drawn),x,x,n,x,x,x
O=C1NC(=S)NC(=O)C12C(c1ccc(F)cc1)NC(=S)NC2c1ccc(F)cc1 (stereo not drawn),95.4,n,n,n,n,n
O=C(NC1(C(F)(F)F)Oc2ccccc2O1)N1CCC2(CC1)OCCO2,n,n,n,n,n,n
COC(=O)CSC1=NP(=S)(SCC(=O)OC)N2CCCC2=C1C#N (stereo not drawn),67.4,n,n,n,n,98.1
CCN1CCN(c2ccc(N)cc2)CC1,n,n,n,n,n,93.6
CCOc1cc(-c2nc3c(C)cccn3c2NCC2CCCO2)ccc1O (stereo not drawn),n,n,n,n,n,96.5
COc1cc2c3c(c1OC)Oc1ccc(cc1)C[C@H]1c4c(cc(OC)c(OC)c4Oc4ccc(cc4)C[C@@H]3N(C)CC2)CCN1C,x,n,n,n,n,x
N#CCC[C@@H]1CC[C@]2(CCCN(Cc3ccncc3)C2)O1,x,x,n,x,x,x
CN=C(SCc1cc2c(cc1Cl)OCO2)c1c(O)n(C)c(=O)n(C)c1=O,n,n,n,n,n,100.5
COc1ccccc1N,x,x,n,x,x,x
N#Cc1ccc(NC(=S)N2Cc3cc(Br)ccc3-n3nncc3C2)cc1,x,x,n,x,x,x
CC1CN=C(Nc2ccc(N(C)C)cc2)S1 (stereo not drawn),n,n,n,n,n,89.3
c1ccc(Cc2cnc(N3CCNCC3)nc2)cc1,x,x,n,x,x,x
COc1cc2c(cc1O)C[C@H]1c3c(cc(O)c(OC)c3-2)CCN1C,x,n,n,n,n,98.1
COC(=O)N(C)c1ccc(C(O)(C(=O)OC)C(F)(F)F)cc1 (stereo not drawn),n,n,n,n,n,n
CCC(=NCCO)c1c(O)n(-c2ccccc2)c(=O)[nH]c1=O,n,n,n,n,n,n
CCN1CCN(c2ccc(N)cc2C)CC1,n,n,n,n,n,99.3
Cc1cc(N2CCNC[C@@H]2C)ccc1N1CCN[C@H](C)C1,x,x,n,x,x,x
Cc1ccc(N2C(=O)NC(=O)C3(Cc4ccccc4N4CCN(c5ccccc5)CC43)C2=O)cc1 (stereo not drawn),72.5,n,n,n,n,n
CCN(CC)c1ccc(/C=C2\C(=O)NC(=O)N(Cc3ccco3)C2=O)cc1,n,n,n,n,n,x
CC(Cc1ccccc1Sc1ccccc1O)N(C)C (stereo not drawn),n,n,n,n,n,97.9
Cn1cnc([N+](=O)[O-])c1Sc1ccc([N+](=O)[O-])cc1,n,n,n,n,n,97.4
CCCCn1c(NS(=O)(=O)c2ccccc2)c(C(=O)OCC)c2nc3ccccc3nc21,83.4,x,n,x,n,n
CCCCCCN1CCN(c2ccc(Cl)cc2)CC1,n,n,n,n,n,n
OC1CN2CCC(O)C2C(O)C1O (stereo not drawn),x,x,n,x,x,x
O=C(COc1ccc(S(=O)(=O)N2CCOCC2)cc1)N1CCN(Cc2ccc3c(c2)OCO3)CC1,n,n,n,n,n,n
